The text below walks through data of PubChem BioAssay.

Structures are written as SMILES. Activity calls are given as the source filed them. Unless noted, the rule behind the calls is not given here.

Assay [1] in a line: resazurin metabolic signal in HepG2 cells – cell-based, resazurin fluorescence, 24 h, PK04 Diversity Set, profiling panel (AID 1172). Note: test concentration not given here. As to conditions: HepG2 viability, higher = more signal. For orientation: Resazurin is reduced to fluorescent resorufin, in cell work by metabolically active cells.
A short description of assay [2]: budding yeast growth changes without added modifier – OD600, strain BY4716, 24 h, basal condition, primary screen (AID 1173). As to conditions: S. cerevisiae BY4716 growth, OD600, 24 h; higher = more signal, called active from +8 up or from −8 down.
The nature of assay [3]: viability profiling in MM1S myeloma cells – cell-based, resazurin fluorescence, basal, 24 h, PK04 Diversity Set, profiling panel (AID 1174).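 Note: MM1S multiple myeloma cell line; test concentration not given here.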 As to conditions: higher = more signal, called active from +8 up or from −8 down.
Assay [4] has as its target Dihydroorotate dehydrogenase (quinone), mitochondrial (Plasmodium falciparum (isolate 3D7)) (UniProt Q08210). Description: inhibition of P. falciparum DHODH – biochemical, C-terminal His tag, absorbance 600 nm, primary screen (AID 1175).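 Note: recombinant parasite enzyme with a five histidine tag at its C terminus; test concentration not given here.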 The settings on record: PfDHODH enzyme, DCIP absorbance 600 nm; higher = more signal, called active from +8 up or from −8 down.
The nature of assay [5]: inhibition of PAO1 biofilm formation – strain PAO1, LB-PBS medium, absorbance 600 nm, primary screen (AID 1176). Note: test concentration not given here. As to conditions: P. aeruginosa PAO1 growth/biofilm, A600, 12 h; higher = more signal.
Assay [6] is described as follows: growth modulation of vineyard yeast isolate – strain RM11-1a, OD600, basal, 24 h, primary screen (AID 1177).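 Note: cultures grown under basal conditions with no added stressor; test concentration not given here.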 The settings on record: S. cerevisiae RM11-1a growth, OD600, 24 h; higher = more signal, called active from +8 up or from −8 down.
Assay [7] is described as follows: growth of efflux-deficient E. coli DRC39 – strain DRC39, OD650, 24 h, E. coli filamentation inducers, primary screen (AID 1178).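 Note: growth measured as culture turbidity by optical density at 650 nm; test concentration not given here.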 The settings on record: E. coli DRC39 acrAB, higher = more signal, called active from +8 up or from −8 down.
Assay [8] can be described thus: growth of efflux-deficient E. coli DRC39 – strain DRC39, OD650, 48 h, E. coli filamentation inducers, primary screen (AID 1179).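 Note: screen aims at cell division blockers that make cells filament.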 As to conditions: E. coli DRC39 delta-acrAB growth, higher = more signal, called active from +8 up or from −8 down.
Assay [9] is described as follows: viability profiling in RPMI8226 myeloma cells – cell-based, resazurin fluorescence, basal, 24 h, PK04 Diversity Set, profiling panel (AID 1180).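 Note: RPMI8826 multiple myeloma cell line at 5000 cells per well; test concentration not given here.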 The settings on record: higher = more signal.
The target in assay [10] is E3 ubiquitin-protein ligase XIAP (Homo sapiens) (UniProt P98170). Description: small molecules binding XIAP protein – biophysical, small-molecule microarray, fluorescence 635 nm, primary screen (AID 1181).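 Note: score merges 667 nm emission and signal to noise over triplicate slides.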 The settings on record: higher = more signal.
Sequence of E3 ubiquitin-protein ligase XIAP (Homo sapiens) (P98170 whole entry, looked up): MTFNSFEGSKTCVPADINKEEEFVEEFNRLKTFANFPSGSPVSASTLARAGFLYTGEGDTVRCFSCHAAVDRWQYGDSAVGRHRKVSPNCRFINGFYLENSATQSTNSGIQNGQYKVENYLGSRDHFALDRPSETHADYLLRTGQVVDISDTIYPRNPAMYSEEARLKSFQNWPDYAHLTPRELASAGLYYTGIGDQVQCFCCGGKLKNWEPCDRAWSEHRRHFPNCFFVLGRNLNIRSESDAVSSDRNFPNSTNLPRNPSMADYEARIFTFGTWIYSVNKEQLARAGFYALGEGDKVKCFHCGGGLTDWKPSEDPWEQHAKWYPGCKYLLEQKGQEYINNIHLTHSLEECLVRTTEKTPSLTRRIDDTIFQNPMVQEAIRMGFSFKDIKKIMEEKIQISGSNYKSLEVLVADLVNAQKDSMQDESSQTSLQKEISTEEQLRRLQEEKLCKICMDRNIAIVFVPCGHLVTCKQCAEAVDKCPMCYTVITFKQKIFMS

Sequence of Dihydroorotate dehydrogenase (quinone), mitochondrial (Plasmodium falciparum (isolate 3D7)) (Q08210 whole entry, looked up): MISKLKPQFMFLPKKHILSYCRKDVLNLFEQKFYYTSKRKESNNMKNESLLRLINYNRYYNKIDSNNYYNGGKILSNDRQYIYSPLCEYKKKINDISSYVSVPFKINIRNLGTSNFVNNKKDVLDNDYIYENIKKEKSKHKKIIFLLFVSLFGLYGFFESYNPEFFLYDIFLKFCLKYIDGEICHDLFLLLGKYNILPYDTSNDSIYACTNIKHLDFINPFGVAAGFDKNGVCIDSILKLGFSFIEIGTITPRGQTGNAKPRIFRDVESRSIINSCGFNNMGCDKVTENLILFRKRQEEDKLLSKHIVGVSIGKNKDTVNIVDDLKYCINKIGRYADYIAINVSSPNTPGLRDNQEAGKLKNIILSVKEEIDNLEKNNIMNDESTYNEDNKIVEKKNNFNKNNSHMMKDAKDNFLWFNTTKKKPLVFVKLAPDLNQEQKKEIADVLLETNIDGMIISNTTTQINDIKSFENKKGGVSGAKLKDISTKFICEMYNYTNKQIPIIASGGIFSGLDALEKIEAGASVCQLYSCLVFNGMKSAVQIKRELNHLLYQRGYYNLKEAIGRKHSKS

As for `O=C1[C@H]2CCn3c(=O)n(Cc4cc5c(cc4Cl)OCO5)c(=O)n3[C@H]2[C@H](O)[C@@H]2O[C@H]12`, the z-score in assay [1] is -0.581; in assay [2] it was -0.0756 (inactive); in [3], -1.3 (inactive); in assay [5], -0.838 (inactive); in assay [6] it was 0.533 (inactive); in [7], 0.552 (inactive). Also, the z-score in assay [8] is 0.669 (inactive); in assay [9], -1.3. Also, the composite z-score was -0.877 (inactive) in assay [4] and -0.146 in [10].

As to `C[C@H]1CC[C@H]2C(=O)OC(COc3ccc(C(C)(C)C)cc3)CN2[C@@H]1c1ccc(Br)cc1` (stereo not given in full), the z-score in [1] is 0.272; in assay [2], -4.88 (inactive); in assay [3], 0.283 (inactive); in [5], 1.18 (inactive); in [6] it was -0.249 (inactive); in assay [7], 1.22 (inactive). The z-score in assay [8] was 0.662 (inactive); in assay [9], -0.317. The composite z-score was -0.673 (inactive) in assay [4] and -0.173 in assay [10].

Turning to `Cc1ccc2[nH]c3nc(CCCn4ccnc4-c4ccccc4)nnc3c2c1`, the z-score in assay [1] was -0.256; in [2], -0.104 (inactive); in assay [3], -1.15 (inactive); in assay [5], 0.0737 (inactive); in assay [6] it was -0.212 (inactive); in assay [7] it was 0.164 (inactive). The z-score in assay [8] was 0.183 (inactive); in [9], -0.976. The composite z-score in [4] was 0.411 (inactive); in [10], -0.119.

Turning to `COC(=O)[C@H](C)NC(=O)CCC1CC(OC(=O)NCc2cccc3ccccc23)CC2(CCCC(COC(=O)NCc3ccccc3)O2)O1` (stereo not given in full), the z-score in [1] was 2.27; in assay [2], -0.79 (inactive); in assay [3], 1.18 (inactive); in [5], -0.376 (inactive); in [6], 0.136 (inactive); in [7], -0.221 (inactive). Moreover, the z-score in assay [8] was 0.324 (inactive); in assay [9], 1.42. For the same compound, the composite z-score in [4] was 0.0095 (inactive); in assay [10], -0.123.

For `CCOC(=O)[C@H](Cc1ccccc1)NC(=O)CCC1CC(OC(=O)NCc2cccc3ccccc23)CC2(CCCC(COC(=O)NCCOc3ccccc3)O2)O1` (stereo not given in full), the z-score is -0.208 in assay [1]; -1.13 (inactive) in assay [2]; 1.41 (inactive) in [3]; -0.0448 (inactive) in assay [5]; -1.17 (inactive) in assay [6]; 0.19 (inactive) in assay [7]. Further, the results for the z-score in assay [8] and in [9] were -1.67 (inactive) and 1.02, respectively. Also, the composite z-score was -0.533 (inactive) in assay [4] and -0.102 in assay [10].

Consider `O=C1[C@H]2[C@H]3[C@H](O)[C@H](O)CC(=NOCc4ccccc4)[C@@H]3CC[C@H]2C(=O)N1c1cccc(Oc2ccccc2)c1`, for which the z-score in assay [1] was 0.363; in [2], 0.204 (inactive); in assay [3], -0.857 (inactive); in assay [5], 0.741 (inactive); in assay [6] it was 0.056 (inactive); in [7], 0.796 (inactive). In addition, the z-score was 1.4 (inactive) in assay [8] and 0.173 in [9]. The composite z-score was -0.0818 (inactive) in [4] and -0.15 in assay [10].

As to `COC(=O)CC=C1c2ccccc2[C@H](OC)[C@H]1C`, the z-score is -0.71 in assay [1]; 0.338 (inactive) in assay [2]; -0.788 (inactive) in [3]; -0.245 (inactive) in assay [5]; -0.138 (inactive) in [6]; 0.216 (inactive) in [7]. The z-score is 0.403 (inactive) in assay [8] and -0.49 in assay [9]. For the same compound, the composite z-score was 0.582 (inactive) in [4] and 0.419 in assay [10].

With `CC(CCN1CCCc2nc(C)c(C)cc21)=NO[C@@H](C)c1cn([C@H](CO)Cc2ccccc2)nn1`, the z-score in [1] was -0.333; in [2], 0.472 (inactive); in [3], 0.0688 (inactive); in assay [5], -0.725 (inactive); in assay [6], 0.792 (inactive); in [7], 0.851 (inactive). Further, the z-score in assay [8] was 0.961 (inactive); in assay [9] it was -0.789. Besides, the composite z-score is -1.1 (inactive) in [4] and 0.115 in assay [10].

In the case of `COc1ccc(COC(=O)NN=C2C[C@@H](O)[C@@H](O)[C@@H]3[C@@H]4C(=O)N(Cc5ccccc5)C(=O)[C@@H]4CC[C@@H]23)cc1`, the z-score in [1] was 1.13; in assay [2], 0.18 (inactive); in assay [3] it was 0.259 (inactive); in [5], 0.0335 (inactive); in assay [6], 0.325 (inactive); in assay [7], 0.918 (inactive). Besides, the z-score was 0.935 (inactive) in [8] and 1.12 in [9]. In addition, the composite z-score in assay [4] was 0.207 (inactive); in assay [10], -0.102.

Consider `CCOC(=O)CCN1C(=O)[C@H]2[C@@H]3C(=CC[C@H]2C1=O)C(=O)[C@H]1O[C@H]1[C@H]3O`, for which the z-score in assay [1] is -0.423; in assay [2] it was -0.894 (inactive); in assay [3], -5.48 (inactive); in assay [5] it was 0.0335 (inactive); in assay [6] it was -0.548 (inactive); in assay [7] it was -0.254 (inactive). The z-score in assay [8] was 0.322 (inactive); in [9], -2.2. Moreover, the composite z-score in assay [4] was -0.369 (inactive); in assay [10] it was -0.0812.

In the case of `O=C1[C@H]2[C@H]3[C@H](O)[C@H](O)CC(=NO[C@@H]4O[C@H](CO)[C@@H](O)[C@H](O)[C@H]4O)[C@H]3CC[C@H]2C(=O)N1C[C@@H]1CCCO1`, the z-score in assay [1] is 0.724; in assay [2], 0.628 (inactive); in assay [3], -1.45 (inactive); in assay [5] it was -0.355 (inactive); in [6] it was 0.855 (inactive); in assay [7], 0.42 (inactive). Also, the z-score is 0.595 (inactive) in [8] and -0.39 in assay [9]. Moreover, the composite z-score in assay [4] was -0.595 (inactive); in assay [10], 0.127.

On to `CCN1C(=O)[C@H]2[C@H]3[C@H](O)[C@H](O)CC(=NO[C@@H](C)c4cc(-c5c(C)cc(C)cc5C)no4)[C@@H]3CC[C@H]2C1=O`, for which the z-score is 0.0416 in assay [1]; -2.13 (inactive) in [2]; -0.69 (inactive) in [3]; 0.0646 (inactive) in [5]; 0.0564 (inactive) in [6]; 0.767 (inactive) in assay [7]. Moreover, the z-score in assay [8] was 0.596 (inactive); in assay [9], -0.835. Besides, the composite z-score in assay [4] is -0.126 (inactive); in assay [10] it was -0.102.
